This is a sample that favours compounds with a hit; in the whole collection about 10% have one here.
JMJD2A Tudor inh: qHTS Assay for Inhibitors of JMJD2A-Tudor Domain; Lysine-specific demethylase 4A (Homo sapiens), O75164; AlphaScreen JMJD2A-Tudor / H3K4me3 peptide binding; Potency, µM (top dose mostly 114 µM), without a hit: at the highest dose activity change, negative = inhibition, actives largely listed as inhibitors; 390,000 compounds, 4.4% hits; also: potency is read from the fitted curve at half-maximal effect; % is scaled to controls: 0 for no effect and ±100 for the full control effect; nearly all actives have a fitted effect of over 50% in size
GLS inh: qHTS for Inhibitors of Glutaminase (GLS); AID 624170, 2012; 410,000 compounds, 0.21% hits; Potency, µM (series often up to 45.5 µM), without a hit: top-dose activity change, negative = inhibition, most hits filed as inhibitors; Glutaminase kidney isoform, mitochondrial (Homo sapiens), O94925; GLS enzymatic activity, qHTS titration; also: potency is read from the fitted curve at half-maximal effect; % is scaled to controls: 0 for no effect and ±100 for the full control effect
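hKGA in 45 mM KH2PO4 pH 8.2, 0.02% Tween-20 with pin-transferred compounds; 1 mM L-glutamine (stock) plus glutamate oxidase/HRP/Amplex Red coupling added. Fluorescence read initially and after 30 min at RT.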
G9a inh-1: qHTS Assay for Inhibitors of Histone Lysine Methyltransferase G9a; 350,000 compounds, 8.8% hits; Potency, µM (doses to about 102 µM), without a hit: at the top dose activity, negative = inhibition, usual class: inhibitors; AID 504332, 2011; G9a H3K9 monomethylation, AlphaScreen, 2 h; Histone-lysine N-methyltransferase EHMT2 (Homo sapiens), Q96KQ7; also: potency is read from the fitted curve at half-maximal effect; % is scaled to controls: 0 for no effect and ±100 for the full control effect; nearly all actives have a fitted effect of over 75% in size
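G9a (20 nM) was preincubated 15 min with compound, then reacted 2 h at room temperature with 500 nM biotin-H3K9 peptide and 20 µM SAM. Monomethyl-H3K9 detected by AlphaScreen using anti-H3K9me1 antibody.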
HP1b chromo inh: HTS for Inhibitors of HP1-beta Chromodomain Interactions with Methylated Histone Tails. Chromobox protein homolog 1 (Homo sapiens), P83916. AlphaScreen HP1-beta / biotin-H3K9me3 peptide binding. Potency, µM (doses to about 114 µM), for inactives: at the top dose activity change, negative = inhibition, hits mostly inhibitors. 390,000 compounds, 0.56% hits. AID 540317, 2011; also: potency is read from the fitted curve at half-maximal effect; nearly all actives have a fitted effect of over 70% in size
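HP1-beta protein (50 nM final) preincubated 30 min at room temperature with biotinylated H3(1-18)K9me3 peptide (50 nM) in PBS pH 7.4, 0.01% Tween-20, then compound added for 30 min. AlphaScreen streptavidin donor/nickel chelate acceptor beads (10 ug/mL final), 30 min dark, luminescence read.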
BAZ2B inh: qHTS Assay for Inhibitors of BAZ2B | AlphaScreen BAZ2B-H3K14Ac peptide displacement | AID 504333, 2011 | 360,000 compounds, 4.4% hits | Potency, µM (doses to about 114 µM), without a hit: top-dose activity change, negative = inhibition, most hits filed as inhibitors; also: potency is read from the fitted curve at half-maximal effect; % is scaled to controls: 0 for no effect and ±100 for the full control effect; nearly all actives have a fitted effect of over 60% in size
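Complex of BAZ2B and biotin-H3K14Ac (50 nM apiece) forms over 30 min at RT, then faces library compounds up to 110 uM for another 30 min; AlphaScreen beads added, 20 min dark incubation, luminescence read.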
L3MBTL1 block: qHTS Assay for the Inhibitors of L3MBTL1; Potency, µM (highest dose often 57.1 µM), without a hit: at the highest dose activity, negative = inhibition, usual class: inhibitors; AlphaScreen L3MBTL1–H3K9me1 peptide binding; 230,000 compounds, 0.66% hits; Lethal(3)malignant brain tumor-like protein 1 (Homo sapiens), Q9Y468; also: potency is read from the fitted curve at half-maximal effect; % is scaled to controls: 0 for no effect and ±100 for the full control effect; nearly all actives have a fitted effect of over 60% in size
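L3MBTL1 50 nM + b-AHA-H3(1-15)K9me1 75 nM, 30 min RT; compound added, 30 min RT; streptavidin donor/Ni-chelate acceptor beads 10 ug/mL each final, 30 min RT dark; AlphaScreen read.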
JMJD2E inh-1: Inhibitors of Human Jumonji Domain Containing 2E (JMJD2E): 8HQs - Round 1 | 130 compounds, 89% hits | AID 493212, 2011 | shares compounds with BAZ2B inh | Potency, µM (highest dose often 57 µM), for the others: top-dose activity, negative = inhibition, actives largely listed as inhibitors | JMJD2E demethylase, FDH-coupled NADH fluorescence
JMJD2E inh-2: Confirmation qHTS Assay for Inhibitors of Human Jumonji Domain Containing 2E (JMJD2E); shares compounds with JMJD2A Tudor inh; Recombinant JMJD2E, FDH-coupled NADH fluorescence (FDH is formaldehyde dehydrogenase); Potency, µM (titrated, usually from 56.8 µM), without a hit: at the highest dose activity change, negative = inhibition, most hits filed as inhibitors; 140 compounds, 93% hits; AID 2677, 2010
FDH counter: Counterscreen for JMJD2E Inhibitors: qHTS Assay for Inhibitors of Formaldehyde Dehydrogenase (FDH). AID 2680, 2010. shares compounds with JMJD2A Tudor inh. Potency, µM (series often up to 56.7 µM), for inactives: at the highest dose activity, negative = inhibition, most hits filed as inhibitors. FDH enzyme assay, NADH fluorescence kinetic. 140 compounds, 10% hits
JMJD2E MALDI inh: MALDI-TOF-MS Assay for Inhibitors of Human Jumonji Domain Containing 2E (JMJD2E) | shares compounds with JMJD2A Tudor inh | recombinant JMJD2E demethylation, MALDI-TOF-MS | Potency, µM, usual class: inhibitors | 45 compounds, 90% hits | AID 2688, 2010;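 active = compounds whose IC50 for blocking JMJD2E demethylation is below 100 µM; inconclusive = dose dependent effect but IC50 above 100 µM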
G9a inh-2: qHTS Assay for Inhibitors of Histone Lysine Methyltransferase G9a: Hit Confirmation; G9a H3K9 monomethylation, AlphaScreen, 2 h; Potency, µM, actives largely listed as inhibitors; 370 compounds, 89% hits; shares compounds with JMJD2A Tudor inh; AID 588344, 2011; also: potency is read from the fitted curve at half-maximal effect; nearly all actives have a fitted effect of over 65% in size
RGS4 inh: qHTS for Inhibitors of Regulator of G Protein Signaling(RGS) 4: Hit Validation; shares compounds with JMJD2A Tudor inh; RGS4 GAP activity, Transcreener GDP fluorescence polarization; Potency, µM, usual class: inhibitors; 25 compounds, 80% hits; AID 602388, 2012
* marks the source's active call; other numbers are inactive results; ? = inconclusive; / = not tested or not shown; ! = not confirmed by another sample; [ ] = another dose, or the depositor's remark. Unless noted, calls follow the shape of the dose curve; as a rule, active = well fitted curve in the direction sought with a large enough effect; inconclusive = small, poorly fitted or top-dose-only effect, or another doubt; inactive = no such curve, though single readings can be large; an effect the other way counts as inactive or inconclusive.

SMILES | JMJD2A Tudor inh | GLS inh | G9a inh-1 | HP1b chromo inh | BAZ2B inh | L3MBTL1 block | JMJD2E inh-1 | JMJD2E inh-2 | FDH counter | others
Cc1noc(C)c1-c1cncnc1NCc1ccccc1 | / | / | -5%[0.501 µM] | / | / | / | / | / | /
COc1cc(-c2nc3cnccn3c2Nc2ccc(C(C)C)cc2)ccc1O | -19% | 0% | -5%[59 µM] | 20% | -7% | / | / | / | /
CCCn1c(CNc2ccccc2O)nc2ccccc21 | ? | 20% | ? | -7% | ? | / | / | / | / | G9a inh-2=11*
COc1ccc(OC)c(CNc2ncnc3onc(C)c23)c1 | -24% | 0% | -15%[59 µM] | 38% | -3%[57.1 µM] | / | / | / | /
Cc1c(Cl)cccc1NCC(=O)Nc1ccc(Cl)cc1F | 6% | 12% | 30% | 52% | 20% | 10% | / | / | /
O=[N+]([O-])c1ccccc1S(=O)(=O)N1CCN(c2nc(-c3ccccc3)nc3ccccc23)CC1 | -23% | / | / | 2% | / | / | / | / | /
Cc1ccc(C(=O)Nc2ccc(O)cc2C(=O)O)cc1 | ? | 26% | -10%[59 µM] | 23% | -10% | / | / | / | /
O=C(c1ccc(-c2cc(O)c3ncccc3c2)cc1)N1CCNCC1 | 20µM* | -1% | -30%[12.7 µM] | 27% | 7.9µM* | 25µM* | 16µM* | 16µM* | 0%
Oc1cc(NCc2ccc(Cl)cc2)cc2cccnc12 | -10% | 2% | -5%[12.7 µM] | 57% | -2% | 12% | 15% | 20% | -18% | JMJD2E MALDI inh=?
CCCCN(C)CCCNC(=O)C1CCN(S(=O)(=O)CCC)CC1 | -18% | -14% | -17%[59 µM] | 23% | 1% | / | / | / | /
Oc1c(CN2CCCCC2)cc(COCc2ccccc2)c2cccnc12 | 20µM* | -6% | ? | 19% | 6.3µM* | 13µM* | 4µM* | 4µM* | -27%
CN(C)CCCNc1cc(O)c2ncccc2c1 | 35µM* | 13% | ? | -1% | 8.9µM* | ? | 28µM* | 28µM* | -18% | JMJD2E MALDI inh=?
Oc1ccc(CCc2ccccc2F)c2cccnc12 | -30% | / | / | / | / | / | 10µM* | 13µM* | -9% | JMJD2E MALDI inh=29*
Oc1ccc(CNc2ccc(F)cc2F)c2cccnc12 | 20µM* | / | / | / | / | / | 2.3µM* | 5.8µM* | -9% | JMJD2E MALDI inh=42*
Cc1ccc(CNC(=O)CN2C(=O)COc3ccc(S(=O)(=O)N4CCC(C)CC4)cc32)cc1 | -5% | 3% | ? | 41% | 0% | / | / | / | / | G9a inh-2=?
O=c1[nH]nc(Cc2ccccc2)c2ccccc12 | -4% | -12% | -4%[59 µM] | 20% | 7% | / | / | / | /
COCCNC(=O)C1=CC(c2ccc3c(c2)OCO3)=NS(=O)(=O)N1C | -6% | 5% | -1%[59 µM] | 25% | -1% | / | / | / | /
CCn1c(SCC(=O)c2ccccc2)nnc1-c1ccoc1C | -27% | 3% | -27% | 24% | -4% | -2% | / | / | /
Oc1cc(NCc2ccc(F)cc2)cc2cccnc12 | -28% | 6% | 0%[12.7 µM] | 40% | ? | 6% | 36µM* | ? | -36% | JMJD2E MALDI inh=75*
CC(=O)Nc1cccc(N=NN2CCOCC2)c1 | 6%[57.1 µM] | 5% | / | 32% | 4% | 3% | / | / | /
Clc1cccc(Cl)c1CNc1ccc(N2CCCC2)cc1 | 18µM* | 7.1µM* | 1.8µM* | 18µM* | 20µM* | ? | / | / | / | G9a inh-2=4*;RGS4 inh=9.5*
Oc1ccc(NCc2ccccc2F)c2cccnc12 | 50µM* | / | / | / | / | / | ? | 2.6µM* | -18% | JMJD2E MALDI inh=19*
CN(C)C1CCN(Cc2cc(COCc3ccccc3)c3cccnc3c2O)C1 (configuration not stated) | 32µM* | 0% | -38%[12.7 µM] | 26% | 10µM* | 10µM* | 11µM* | 7.9µM* | -18%
COc1ccccc1Nc1ncc(-c2cccs2)s1 | ? | 32% | ? | ? | ? | -7% | / | / | / | RGS4 inh=?
Cc1cc(C)cc(N2C(=O)CC(Sc3ncn[nH]3)C2=O)c1 (configuration not stated) | ? | 6% | / | ? | -9% | 8% | / | 6.3µM* | 0.28µM*
Cn1ccnc1SCC(=O)Nc1cc(Cl)ccc1Cl | -26% | 6% | ? | 6% | ? | / | / | / | /
CCOC(=O)c1ccc(N2C(=O)CC(C3CCCO3)C2=O)cc1 (configuration not stated) | -14% | 2% | 12%[59 µM] | 20% | 5% | / | / | / | /
COc1cc(C(=O)Nc2nc3c(s2)Cc2c(Br)ccc(OC)c2-3)cc(OC)c1OC | -26% | 7% | 0%[59 µM] | 16% | -3% | / | / | / | /
Oc1ccc(CNc2cccc(F)c2F)c2cccnc12 | / | / | 1.1µM* | / | 40µM* | 25µM* | 2.5µM* | 2.5µM* | -9%
CN(Cc1ccco1)Cc1ccc(O)c2ncccc12 | -7% | -12% | 1.4µM* | 45% | 3.2µM* | 11µM*! | 3.2µM* | 3.2µM* | -9%

Assay outcomes as filed in PubChem.
